Laboratory results reported in the supplement of paper PMC8728848.
Shown is part of a subset that was picked to be rich in the strongest signals.

Legend:
Test in all cases: glycan array binding signal (z-score within array); higher = stronger binding
Details in all cases: glycan notation: IUPAC condensed, linker removed
[1] = target: Fuc(a1-2)Gal(b1-3)GalNAc(a1-3)[Fuc(a1-2)]Gal(b1-4)GlcNAc
Method in brief: (§1)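 Arrays were curated from the Consortium for Functional Glycomics database, 3228 in total, and kept only where the protein sequence was available. Binding is expressed as a within-array Z-score. This score was averaged across arrays of the same protein sequence at different concentrations or buffers and across linkers, and negative values can be read as non-binding.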

Fuc(a1-2)Gal(b1-4)GlcNAc = target: Fuc(a1-2)Gal(b1-4)GlcNAc
Method in brief: as §1

[2] = target: Fuc(a1-2)Gal(b1-4)GlcNAc(b1-3)Gal(b1-4)GlcNAc(b1-2)Man(a1-3)[Fuc(a1-2)Gal(b1-4)GlcNAc(b1-3)Gal(b1-4)GlcNAc(b1-2)Man(a1-6)]Man(b1-4)GlcNAc(b1-4)GlcNAc
Method in brief: as §1

[3] = target: Fuc(a1-2)Gal(b1-4)GlcNAc(b1-6)GalNAc
Method in brief: as §1

[4] = target: Fuc(a1-2)Gal(b1-4)[Fuc(a1-3)]GlcNAc(b1-3)[Neu5Ac(a2-6)Gal(b1-4)GlcNAc(b1-6)]Gal(b1-4)Glc
Method in brief: as §1

[5] = target: Fuc(a1-2)[Gal(a1-3)]Gal(b1-4)GlcNAc(b1-3)[Fuc(a1-2)[Gal(a1-3)]Gal(b1-4)GlcNAc(b1-6)]GalNAc
Method in brief: as §1

[6] = target: Fuc(a1-2)[GalNAc(a1-3)]Gal(b1-3)GlcNAc(b1-2)Man(a1-3)[Fuc(a1-2)[GalNAc(a1-3)]Gal(b1-3)GlcNAc(b1-2)Man(a1-6)]Man(b1-4)GlcNAc(b1-4)[Fuc(a1-6)]GlcNAc
Method in brief: as §1

[7] = target: Fuc(a1-2)[GalNAc(a1-3)]Gal(b1-4)[Fuc(a1-3)]GlcNAc(b1-3)GalNAc
Method in brief: as §1

[8] = target: Fuc(a1-3)[Gal(b1-4)]GlcNAc(b1-6)GalNAc
Method in brief: as §1

Gal(a1-3)Gal = target: Gal(a1-3)Gal
Method in brief: as §1

[9] = target: Gal(a1-3)Gal(b1-3)GlcNAc(b1-6)GalNAc
Method in brief: as §1

Gal(a1-3)Gal(b1-4)Glc = target: Gal(a1-3)Gal(b1-4)Glc
Method in brief: as §1

Gal(b1-3)Gal(b1-4)GlcNAc = target: Gal(b1-3)Gal(b1-4)GlcNAc
Method in brief: as §1

Gal(b1-3)GalNAc = target: Gal(b1-3)GalNAc
Method in brief: as §1

[10] = target: Gal(b1-3)GlcNAc(b1-3)Gal(b1-4)GlcNAc(b1-6)[Gal(b1-3)GlcNAc(b1-3)]Gal(b1-4)Glc
Method in brief: as §1

[11] = target: Gal(b1-3)GlcNAc(b1-3)Gal(b1-4)[Fuc(a1-3)]GlcNAc
Method in brief: as §1

[12] = target: Gal(b1-3)[Fuc(a1-4)]GlcNAc(b1-2)Man
Method in brief: as §1

[13] = target: Gal(b1-3)[Fuc(a1-4)]GlcNAc(b1-3)Gal(b1-4)[Fuc(a1-3)]GlcNAc
Method in brief: as §1

[14] = target: Gal(b1-4)GlcNAc(b1-3)Gal(b1-4)GlcNAc(b1-2)[Gal(b1-4)GlcNAc(b1-3)Gal(b1-4)GlcNAc(b1-6)]Man(a1-6)[Gal(b1-4)GlcNAc(b1-3)Gal(b1-4)GlcNAc(b1-2)Man(a1-3)]Man(b1-4)GlcNAc(b1-4)GlcNAc
Method in brief: as §1

[15] = target: Gal(b1-4)GlcNAc(b1-3)Gal(b1-4)GlcNAc(b1-3)Gal(b1-4)GlcNAc
Method in brief: as §1

[16] = target: Gal(b1-4)GlcNAc(b1-3)GalNAc
Method in brief: as §1

Gal3S(b1-4)Glc = target: Gal3S(b1-4)Glc
Method in brief: as §1

[17] = target: Gal3S(b1-4)[Fuc(a1-3)]Glc6S
Method in brief: as §1

GalNAc3S(b1-4)GlcNAc = target: GalNAc3S(b1-4)GlcNAc
Method in brief: as §1

[18] = target: GlcNAc(b1-2)[GlcNAc(b1-6)]Man(a1-6)[GlcNAc(b1-2)Man(a1-3)]Man(b1-4)GlcNAc(b1-4)[Fuc(a1-6)]GlcNAc
Method in brief: as §1

[19] = target: GlcNAc(b1-3)Gal(b1-4)GlcNAc
Method in brief: as §1

[20] = target: GlcNAc(b1-3)Gal(b1-4)GlcNAc(b1-2)Man(a1-3)[GlcNAc(b1-3)Gal(b1-4)GlcNAc(b1-2)Man(a1-6)]Man(b1-4)GlcNAc(b1-4)GlcNAc
Method in brief: as §1

[21] = target: GlcNAc(b1-3)Gal(b1-4)GlcNAc(b1-3)Gal(b1-4)GlcNAc
Method in brief: as §1

[22] = target: GlcNAc(b1-3)Gal(b1-4)GlcNAc(b1-6)[Gal(b1-3)]GalNAc
Method in brief: as §1

[23] = target: GlcNAc(b1-3)[GlcNAc(b1-6)]GalNAc
Method in brief: as §1

[24] = target: Neu5Ac(a2-3)Gal(b1-4)GlcNAc(b1-3)Gal
Method in brief: as §1

[25] = target: Neu5Ac(a2-3)Gal(b1-4)[Fuc(a1-3)]GlcNAc(b1-3)Gal(b1-4)GlcNAc
Method in brief: as §1

[26] = target: Neu5Ac(a2-3)Gal(b1-4)[Fuc(a1-3)]GlcNAc(b1-3)Gal(b1-4)[Fuc(a1-3)]GlcNAc(b1-3)Gal(b1-4)[Fuc(a1-3)]GlcNAc
Method in brief: as §1

[27] = target: Neu5Ac(a2-3)Gal6S(b1-4)GlcNAc
Method in brief: as §1

[28] = target: Neu5Ac(a2-3)[Neu5Ac(a2-6)]GalNAc
Method in brief: as §1

[29] = target: Neu5Ac(a2-6)Gal(b1-4)GlcNAc(b1-2)Man(a1-6)[Man(a1-3)]Man(b1-4)GlcNAc(b1-4)GlcNAc
Method in brief: as §1

[30] = target: Neu5Ac(a2-8)Neu5Ac(a2-8)Neu5Ac(a2-3)Gal(b1-4)Glc
Method in brief: as §1

[31] = target: Neu5Ac9Ac(a2-3)Gal(b1-3)GlcNAc
Method in brief: as §1

B1: R2-fiber (Pseudomonas aeruginosa), Q9S576 (protein)
chain: HHHHHHKVAKDLVVSLAYQVRTEDGVLVDESPVSAPLDYLHGHGSLISGLETALEGHEVGDKFDVAVGANDAYGQYDENLVQRVPKDVFMGVDELQVGMRFLAETDQGPVPVEITAVEDDHVVVDGNHMLAGQNLKFNVEVVAIREATEEELAHGHVHGAHDHHHDHDHDGCCGGHGHDHGHEHGGEGCCGGKGNGGCGCHENLYFQGVTAGMALAATDIPGLDASKLVSGVLAEQRLPVFARGLATAVSNSSDPNTATVPLMLTNHANGPVAGRYFYIQSMFYPDQNGNASQIATSYNATSEMYVRVSYAANPSIREWLPWQRCDIGGSFTKEADGELPGGVNLDSMVTSGWWSQSFTAQAASGANYPIVRAGLLHVYAASSNFIYQTYQAYDGESFYFRCRHSNTWFPWRRMWHGGDFNPSDYLLKSGFYWNALPGKPATFPPSAHNHDVGQLTSGILPLARGGVGSNTAAGARSTIGAGVPATASLGASGWWRDNDTGLIRQWGQVTCPADADASITFPIPFPTLCLGGYANQTSAFHPGTDASTGFRGATTTTAVIRNGYFAQAVLSWEAFGR
- glycan array binding signal (z-score) [1]: 2.11
- glycan array binding signal (z-score) (Fuc(a1-2)Gal(b1-4)GlcNAc): 0.297
- glycan array binding signal (z-score) [2]: -1.36
- glycan array binding signal (z-score) [3]: -0.579
- glycan array binding signal (z-score) [4]: -0.021
- glycan array binding signal (z-score) [5]: 2.68
- glycan array binding signal (z-score) [6]: -0.288
- glycan array binding signal (z-score) [7]: 3.46
- glycan array binding signal (z-score) [8]: 2.09
- glycan array binding signal (z-score) (Gal(a1-3)Gal): 0.366
- glycan array binding signal (z-score) [9]: 0.045
- glycan array binding signal (z-score) (Gal(a1-3)Gal(b1-4)Glc): -0.505
- glycan array binding signal (z-score) (Gal(b1-3)Gal(b1-4)GlcNAc): -0.114
- glycan array binding signal (z-score) (Gal(b1-3)GalNAc): -0.235
- glycan array binding signal (z-score) [10]: 0.141
- glycan array binding signal (z-score) [11]: 0.162
- glycan array binding signal (z-score) [12]: -0.063
- glycan array binding signal (z-score) [13]: 2.1
- glycan array binding signal (z-score) [14]: 2.06
- glycan array binding signal (z-score) [15]: 0.018
- glycan array binding signal (z-score) [16]: -1.43
- glycan array binding signal (z-score) (Gal3S(b1-4)Glc): -0.16
- glycan array binding signal (z-score) [17]: 0.853
- glycan array binding signal (z-score) (GalNAc3S(b1-4)GlcNAc): -0.587
- glycan array binding signal (z-score) [18]: 14.6
- glycan array binding signal (z-score) [19]: -0.499
- glycan array binding signal (z-score) [20]: 0.012
- glycan array binding signal (z-score) [21]: 0.586
- glycan array binding signal (z-score) [22]: 0.122
- glycan array binding signal (z-score) [23]: 0.283

B2: 3FTT (Staphylococcus aureus), Q5HCZ5 (protein)
chain: MTEKEKMLAEKWYDANFDQYLINERARAKDICFELNHTRPSATNKRKELIDQLFQTTTDNVSISIPFDTDYGWNVKLGKNVYVNTNCYFMDGGQITIGDNVFIGPNCGFYTATHPLNFHHRNEGFEKAGPIHIGSNTWFGGHVAVLPGVTIGEGSVIGAGSVVTKDIPPHSLAVGNPCKVVRKIDNDLPSETLNDETIK
- glycan array binding signal (z-score) [24]: 0.012
- glycan array binding signal (z-score) [25]: 0.162
- glycan array binding signal (z-score) [26]: -0.195
- glycan array binding signal (z-score) [27]: 0.037
- glycan array binding signal (z-score) [28]: 0.223
- glycan array binding signal (z-score) [29]: -0.226
- glycan array binding signal (z-score) [30]: 0.056
- glycan array binding signal (z-score) [31]: -0.153
